# According to PubChem BioAssay:
# Calls of active or inactive are those of the source. Unless noted, the rule behind the calls is not given here.
# Experiments:
# [1] = tested on: Wnt5a (protein binding on small-molecule microarray); test: Wnt5a binders on small-molecule microarray, primary screen, biophysical, 635/667 nm fluorescence (AID 1142); conditions: 635 nm fluorescence, higher = more signal;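 note: fluorescence read at 667 nm with signal to noise per printed feature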
# [2] = cell viability in Huh7 cells, primary screen, cytotoxicity control for HCV replication inhibitor project, CellTiter-Glo luminescence, basal, 48 h (AID 1143); conditions: Huh7 HCV replicon, higher = more signal, called active from +8 up or from −8 down;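 note: Huh7 hepatoma cells carrying a hepatitis C replication reporter with no stimulus; test concentration not given here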
# [3] = P. aeruginosa biofilm formation inhibitors, primary screen, PAO1 strain, BacTiter-Glo luminescence, LB-PBS (AID 1144); conditions: 12 h, higher = more signal
# [4] = CREB reporter modulators without forskolin, primary screen, cell-based, PC12, CRE-LacZ reporter, unstimulated (AID 1145); conditions: no forskolin, luminescence, 4.5 h, higher = more signal, called active from +8 up or from −8 down
# [5] = CREB reporter modulators under forskolin, primary screen, cell-based, PC12, CRE-LacZ reporter, forskolin-stimulated (AID 1146); conditions: luminescence, 4.5 h, higher = more signal, called active from +8 up or from −8 down;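 note: PC12 cells with 6xCRE LacZ reporter stimulated by forskolin 10 µM; beta-galactosidase reporter signal reflecting CREB driven transcription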
# [6] = biological target: Streptavidin (Streptomyces avidinii) (UniProt P22629); test: streptavidin binders on small-molecule microarray, primary screen, artefact control for SMM compound annotation, biophysical, 635/667 nm fluorescence (AID 1147); conditions: streptavidin binding, higher = more signal;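 note: signal reflects streptavidin binding to arrayed compounds as a control protein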
# [7] = small-molecule binders of probe aInhba, primary screen, biochemical, small-molecule microarray, 635/667 nm fluorescence (AID 1148); conditions: higher = more signal;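 note: score merges 667nm spot fluorescence with signal-to-noise for antibody binding to printed compounds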
# Torsin-1A (Homo sapiens) [8] = biological target: Torsin-1A (Homo sapiens) (UniProt O14656); test: torsin A binders from cell lysate, primary screen, small-molecule microarray, wild-type, 635/667 nm (AID 1149); conditions: COS7 hTOR1A-WT lysate, 635 nm fluorescence, higher = more signal
# Torsin-1A (Homo sapiens) [9] = biological target: Torsin-1A (Homo sapiens) (UniProt O14656); test: small-molecule binders of mutant TOR1A in lysate, primary screen, cell lysate, small-molecule microarray, COS7 lysate, 635/667 nm fluorescence (AID 1150); conditions: COS7 hTOR1A mutant lysate, 635 nm fluorescence, higher = more signal;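 note: score pools 667 nm emission and signal to noise measuring lysate protein binding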
# [10] = tested on: Sonic hedgehog protein (Shh); test: small-molecule binders of Shh protein, primary screen, biochemical, small-molecule microarray, 635/667 nm fluorescence (AID 1151); conditions: small-molecule microarray binding, 635 nm fluorescence; higher = more signal;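 note: Shh protein binding to compounds spotted on small-molecule microarray slides; score combines spot fluorescence intensity with signal-to-noise across triplicate slides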
# [11] = E. coli DRC41 culture turbidity changes, primary screen, E. coli filamentation inducer project, strain DRC41, OD650, 48 h (AID 1152);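 note: E. coli MC1000 strain DRC41 lacking acrAB efflux pump and sulA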; conditions: E. coli DRC41 (acrAB sulA), higher = more signal, called active from +8 up or from −8 down
# [12] = small-molecule binders of probe aLefty1, primary screen, biochemical, small-molecule microarray, 635/667 nm fluorescence (AID 1153); conditions: higher = more signal;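 note: score merges spot fluorescence with signal-to-noise ratio from the scanned slide images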
# [13] = PSAC antagonists in infected red cells, primary screen, cell-based, P. falciparum Indochina, OD700, 1 h (AID 1154); conditions: P. falciparum Indochina infected RBC osmotic lysis, higher = more signal, called active from +8 up or from −8 down
# [14] = PSAC antagonists in infected red cells, primary screen, cell-based, P. falciparum Indochina, OD700, 2 h (AID 1155);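 note: lysis reports solute entry through the parasite surface anion channel PSAC; channel blockers reduce lysis of infected cells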; conditions: P. falciparum Indochina infected erythrocytes, osmotic lysis OD700; higher = more signal, called active from +8 up or from −8 down
# [15] = osmotic lysis modulators in infected erythrocytes, primary screen, PSAC antagonist project, cell-based, P. falciparum Indochina, OD700, 3 h (AID 1156); conditions: higher = more signal, called active from +8 up or from −8 down
# [16] = PSAC antagonists in infected red cells, primary screen, cell-based, P. falciparum Indochina, OD700, 18 h (AID 1157); conditions: P. falciparum Indochina infected erythrocytes, osmotic lysis OD700, 18 h; higher = more signal, called active from +8 up or from −8 down
# [17] = modulators of S6 phosphorylation in cells, primary screen, cell-based, A549, cytoblot, luminescence, serum-stimulated (AID 1158); conditions: A549 phospho-S6 cytoblot, 5 h, higher = more signal;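 note: serum-stimulated A549 lung adenocarcinoma cells; signal is phosphorylated S6 detected by cytoblot immunostaining with HRP secondary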
# [18] = biological target: NADPH oxidase 2 (Homo sapiens) (UniProt P04839); test: NOX2-dependent H2O2 signal modulators, primary screen, NOX inhibitor project, cell-based, HEK293-NOX2, PMA-stimulated, Amplex Red fluorescence (AID 1159); conditions: 45 min, higher = more signal, called active from +8 up or from −8 down; note: test concentration not given here
# [19] = biological target: NADPH oxidase 4 (Homo sapiens) (UniProt Q9NPH5); test: NOX4-dependent H2O2 signal modulators, primary screen, NOX inhibitor project, cell-based, HEK293-NOX4, tetracycline-induced, Amplex Red fluorescence (AID 1160); conditions: 45 min, higher = more signal, called active from +8 up or from −8 down
# [20] = biological target: NADPH oxidase 5 (Homo sapiens) (UniProt Q96PH1); test: NOX5-dependent H2O2 signal modulators, primary screen, NOX inhibitor project, cell-based, HEK293-NOX5, Amplex Red fluorescence (AID 1161); conditions: HEK293-NOX5, ionomycin, 45 min, higher = more signal
# NADPH oxidase 5 (Homo sapiens), sequence (Q96PH1 whole entry, looked up): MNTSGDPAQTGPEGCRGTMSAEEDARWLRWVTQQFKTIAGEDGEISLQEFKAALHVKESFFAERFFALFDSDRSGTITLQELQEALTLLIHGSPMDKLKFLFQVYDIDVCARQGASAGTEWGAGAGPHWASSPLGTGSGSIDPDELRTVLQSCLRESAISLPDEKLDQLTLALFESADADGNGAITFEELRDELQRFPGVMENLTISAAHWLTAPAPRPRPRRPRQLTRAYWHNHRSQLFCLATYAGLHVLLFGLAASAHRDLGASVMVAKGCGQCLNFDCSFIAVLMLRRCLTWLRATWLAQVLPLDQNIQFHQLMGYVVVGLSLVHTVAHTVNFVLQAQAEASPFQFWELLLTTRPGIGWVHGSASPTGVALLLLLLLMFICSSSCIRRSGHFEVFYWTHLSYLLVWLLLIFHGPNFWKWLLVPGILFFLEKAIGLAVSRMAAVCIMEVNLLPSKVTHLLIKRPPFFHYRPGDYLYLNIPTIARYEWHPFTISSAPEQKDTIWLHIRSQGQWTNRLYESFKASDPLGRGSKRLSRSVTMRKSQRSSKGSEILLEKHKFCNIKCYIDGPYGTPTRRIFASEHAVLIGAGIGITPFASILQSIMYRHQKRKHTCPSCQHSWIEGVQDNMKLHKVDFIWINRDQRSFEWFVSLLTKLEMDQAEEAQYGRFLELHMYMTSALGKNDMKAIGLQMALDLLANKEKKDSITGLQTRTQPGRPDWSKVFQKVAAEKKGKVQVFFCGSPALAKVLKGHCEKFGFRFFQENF
# Streptavidin (Streptomyces avidinii), sequence (P22629 whole entry, looked up): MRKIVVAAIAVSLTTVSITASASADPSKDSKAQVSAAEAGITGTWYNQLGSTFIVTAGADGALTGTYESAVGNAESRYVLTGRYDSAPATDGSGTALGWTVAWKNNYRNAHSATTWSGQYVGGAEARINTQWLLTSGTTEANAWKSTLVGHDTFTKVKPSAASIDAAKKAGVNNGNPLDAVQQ
# NADPH oxidase 2 (Homo sapiens), sequence (P04839 whole entry, looked up): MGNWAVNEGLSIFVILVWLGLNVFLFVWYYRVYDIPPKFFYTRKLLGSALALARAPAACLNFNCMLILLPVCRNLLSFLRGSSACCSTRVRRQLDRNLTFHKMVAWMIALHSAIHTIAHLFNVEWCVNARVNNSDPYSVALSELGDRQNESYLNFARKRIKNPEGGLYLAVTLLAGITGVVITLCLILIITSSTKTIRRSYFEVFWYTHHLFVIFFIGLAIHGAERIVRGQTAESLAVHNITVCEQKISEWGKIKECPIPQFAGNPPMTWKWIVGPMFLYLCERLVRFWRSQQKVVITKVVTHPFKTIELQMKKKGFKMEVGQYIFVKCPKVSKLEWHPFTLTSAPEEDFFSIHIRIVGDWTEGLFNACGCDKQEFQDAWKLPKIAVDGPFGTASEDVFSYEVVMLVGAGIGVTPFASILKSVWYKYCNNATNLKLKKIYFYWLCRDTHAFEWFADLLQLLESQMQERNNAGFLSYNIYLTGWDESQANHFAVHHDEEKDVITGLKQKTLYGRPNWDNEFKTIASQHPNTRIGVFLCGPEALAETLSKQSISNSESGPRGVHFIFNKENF
# NADPH oxidase 4 (Homo sapiens), sequence (Q9NPH5 whole entry, looked up): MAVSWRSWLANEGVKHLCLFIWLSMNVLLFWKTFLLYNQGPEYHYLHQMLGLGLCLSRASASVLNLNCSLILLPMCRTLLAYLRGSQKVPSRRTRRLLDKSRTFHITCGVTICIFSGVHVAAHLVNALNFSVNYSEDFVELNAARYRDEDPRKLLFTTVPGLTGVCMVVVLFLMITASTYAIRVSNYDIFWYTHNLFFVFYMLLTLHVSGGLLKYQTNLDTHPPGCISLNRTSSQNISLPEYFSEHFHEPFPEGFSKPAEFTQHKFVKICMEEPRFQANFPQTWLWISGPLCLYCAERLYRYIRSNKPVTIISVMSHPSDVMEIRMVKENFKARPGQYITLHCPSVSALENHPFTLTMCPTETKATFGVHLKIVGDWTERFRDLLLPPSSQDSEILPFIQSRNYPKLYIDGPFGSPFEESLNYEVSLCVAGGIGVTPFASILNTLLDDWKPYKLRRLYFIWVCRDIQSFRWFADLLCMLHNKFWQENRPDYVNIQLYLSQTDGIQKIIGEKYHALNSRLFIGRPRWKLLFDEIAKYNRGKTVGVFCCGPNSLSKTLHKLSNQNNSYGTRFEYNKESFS
# Torsin-1A (Homo sapiens), sequence (O14656 whole entry, looked up): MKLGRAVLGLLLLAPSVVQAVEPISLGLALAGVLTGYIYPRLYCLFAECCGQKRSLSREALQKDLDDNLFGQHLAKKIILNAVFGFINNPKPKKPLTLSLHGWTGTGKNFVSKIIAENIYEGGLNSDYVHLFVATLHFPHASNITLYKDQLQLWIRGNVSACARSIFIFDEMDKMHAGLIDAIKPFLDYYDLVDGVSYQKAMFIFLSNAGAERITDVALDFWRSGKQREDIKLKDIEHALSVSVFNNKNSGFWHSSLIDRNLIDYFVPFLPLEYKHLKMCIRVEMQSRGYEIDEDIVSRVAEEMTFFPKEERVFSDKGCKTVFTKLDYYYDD
compound,measurement,setting,value
CCOC(=O)C[C@H]1[C@H](OC(=O)c2cc3ccccc3oc2=O)[C@@H](NC(=O)C2CCCCC2)c2cc(OCCCO)ccc2N1C(=O)c1ccccc1,composite z-score,[1],-0.0359
same,z-score,[2],-3.06 (inactive)
same,z-score,[3],0.838 (inactive)
same,z-score,[4],11 (active)
same,z-score,[5],-1.65 (inactive)
same,composite z-score,[6],0.191
same,composite z-score,[7],-0.0245
same,composite z-score,Torsin-1A (Homo sapiens) [8],0.046
same,composite z-score,Torsin-1A (Homo sapiens) [9],0.159
same,composite z-score,[10],0.705
same,z-score,[11],1.67 (inactive)
same,composite z-score,[12],-0.147
same,z-score,[13],0.388 (inactive)
same,z-score,[14],-0.269 (inactive)
same,z-score,[15],0.342 (inactive)
same,z-score,[16],-1.4 (inactive)
same,z-score,[17],1.18
same,z-score,[18],-0.341 (inactive)
same,z-score,[19],0.609 (inactive)
same,z-score,[20],0.305
COc1ccc([Si](C)(C)[C@@H]2[C@@H](CC(=O)N3Cc4ccccc4C[C@H]3CO)O[C@]3(C(=O)N(C)c4c(Br)cc(C)cc43)[C@H]2C)cc1,composite z-score,[1],0.251
same,z-score,[2],-5.91 (inactive)
same,z-score,[3],-1.41 (inactive)
same,z-score,[4],6.12 (inactive)
same,z-score,[5],0.0739 (inactive)
same,composite z-score,[6],0.813
same,composite z-score,[7],-0.0645
same,composite z-score,Torsin-1A (Homo sapiens) [8],1.01
same,composite z-score,Torsin-1A (Homo sapiens) [9],1.19
same,composite z-score,[10],2.14
same,z-score,[11],0.0945 (inactive)
same,composite z-score,[12],0.297
same,z-score,[13],9.71 (active)
same,z-score,[14],2.3 (inactive)
same,z-score,[15],0.392 (inactive)
same,z-score,[16],1.9 (inactive)
same,z-score,[17],2.09
same,z-score,[18],0.0136 (inactive)
same,z-score,[19],0.0254 (inactive)
same,z-score,[20],-0.0526
C=CCNC(=O)[C@H]1[C@@H]2C(=O)O[C@@H](c3ccccc3)[C@@H](c3ccccc3)N2[C@@H](c2ccc(OCCO)cc2)[C@]12C(=O)Nc1ccc(C#CC3=CCCCC3)cc12,composite z-score,[1],0.722
same,z-score,[2],-4.45 (inactive)
same,z-score,[3],0.334 (inactive)
same,z-score,[4],0.775 (inactive)
same,z-score,[5],-0.267 (inactive)
same,composite z-score,[6],0.376
same,composite z-score,[7],-0.0136
same,composite z-score,Torsin-1A (Homo sapiens) [8],0.127
same,composite z-score,Torsin-1A (Homo sapiens) [9],0.578
same,composite z-score,[10],1.54
same,z-score,[11],0.951 (inactive)
same,composite z-score,[12],-0.101
same,z-score,[13],2.36 (inactive)
same,z-score,[14],1.66 (inactive)
same,z-score,[15],-1.04 (inactive)
same,z-score,[16],1.4 (inactive)
same,z-score,[17],-0.571
same,z-score,[18],1.24 (inactive)
same,z-score,[19],-1.05 (inactive)
same,z-score,[20],1.02
O=C1NC(=O)C2C1C=CC(C(O)c1cccc3ccccc13)N2Nc1ccccn1 (stereo not given),composite z-score,[1],0.0051
same,z-score,[2],0.697 (inactive)
same,z-score,[3],-0.484 (inactive)
same,z-score,[4],-0.522 (inactive)
same,z-score,[5],-0.285 (inactive)
same,composite z-score,[6],0.278
same,composite z-score,[7],0.185
same,composite z-score,Torsin-1A (Homo sapiens) [8],0.16
same,composite z-score,Torsin-1A (Homo sapiens) [9],0.231
same,composite z-score,[10],-0.516
same,z-score,[11],-0.0275 (inactive)
same,composite z-score,[12],0.137
same,z-score,[13],1.06 (inactive)
same,z-score,[14],0.344 (inactive)
same,z-score,[15],0.274 (inactive)
same,z-score,[16],0.899 (inactive)
same,z-score,[17],-0.562
same,z-score,[18],-1.2 (inactive)
same,z-score,[19],-2.83 (inactive)
same,z-score,[20],-2.36
C#CCNC(=O)[C@H](Cc1ccccc1)NC(=O)CCC(=O)O,composite z-score,[1],-0.0994
same,z-score,[2],0.0187 (inactive)
same,z-score,[3],0.743 (inactive)
same,z-score,[4],0.656 (inactive)
same,z-score,[5],0.301 (inactive)
same,composite z-score,[6],-0.869
same,composite z-score,[7],-0.146
same,composite z-score,Torsin-1A (Homo sapiens) [8],0.119
same,composite z-score,Torsin-1A (Homo sapiens) [9],0.544
same,composite z-score,[10],-0.192
same,z-score,[11],-0.077 (inactive)
same,composite z-score,[12],-0.36
same,z-score,[13],-0.168 (inactive)
same,z-score,[14],0.748 (inactive)
same,z-score,[15],-0.707 (inactive)
same,z-score,[16],0.0401 (inactive)
same,z-score,[17],-0.665
same,z-score,[18],0.658 (inactive)
same,z-score,[19],-0.198 (inactive)
same,z-score,[20],0.0788
COc1ccc(C(=O)O[C@H]2CC[C@]3(C)C4=C(CCC3C2(C)C)[C@]2(C)CC[C@H]([C@H](C)CCCC(C)C)[C@@]2(C)CC4)cc1 (stereo not given in full),composite z-score,[1],0.314
same,z-score,[2],-1.02 (inactive)
same,z-score,[3],-1.6 (inactive)
same,z-score,[4],0.131 (inactive)
same,z-score,[5],-0.634 (inactive)
same,composite z-score,[6],0.25
same,composite z-score,[7],-0.103
same,composite z-score,Torsin-1A (Homo sapiens) [8],0.344
same,composite z-score,Torsin-1A (Homo sapiens) [9],0.609
same,composite z-score,[10],1
same,z-score,[11],3.06 (inactive)
same,composite z-score,[12],-0.192
same,z-score,[13],-0.44 (inactive)
same,z-score,[14],-0.787 (inactive)
same,z-score,[15],-0.246 (inactive)
same,z-score,[16],-1.6 (inactive)
same,z-score,[17],1.86
same,z-score,[18],-0.13 (inactive)
same,z-score,[19],0.257 (inactive)
same,z-score,[20],0.467
CC(C)C(CO)N1C(=O)[C@@H]2[C@H]3C(=O)OCC=C[C@H]3OC23C=CCN(C(C)C)C(=O)[C@@H]13 (stereo not given in full),composite z-score,[1],-0.3
same,z-score,[2],-0.602 (inactive)
same,z-score,[3],-0.1 (inactive)
same,z-score,[4],-0.757 (inactive)
same,z-score,[5],-0.681 (inactive)
same,composite z-score,[6],-0.629
same,composite z-score,[7],-0.0963
same,composite z-score,Torsin-1A (Homo sapiens) [8],-0.543
same,composite z-score,Torsin-1A (Homo sapiens) [9],-0.374
same,composite z-score,[10],0.841
same,z-score,[11],1.4 (inactive)
same,composite z-score,[12],-0.146
same,z-score,[13],-0.237 (inactive)
same,z-score,[14],0.139 (inactive)
same,z-score,[15],0.333 (inactive)
same,z-score,[16],0.649 (inactive)
same,z-score,[17],-0.1
same,z-score,[18],0.834 (inactive)
same,z-score,[19],0.457 (inactive)
same,z-score,[20],1.23
O=C(c1ccccc1)N1Cc2ccccc2[C@@H]2OC(c3ccc(OCCCO)cc3)=N[C@]2(Cc2ccccc2)C1=O,composite z-score,[1],0.624
same,z-score,[2],-3.55 (inactive)
same,z-score,[3],-0.554 (inactive)
same,z-score,[4],1.35 (inactive)
same,z-score,[5],0.715 (inactive)
same,composite z-score,[6],0.215
same,composite z-score,[7],0.188
same,composite z-score,Torsin-1A (Homo sapiens) [8],0.236
same,composite z-score,Torsin-1A (Homo sapiens) [9],0.423
same,composite z-score,[10],1.33
same,z-score,[11],-0.672 (inactive)
same,composite z-score,[12],0.343
same,z-score,[13],10.8 (active)
same,z-score,[14],1.35 (inactive)
same,z-score,[15],1.25 (inactive)
same,z-score,[16],1.23 (inactive)
same,z-score,[17],-0.118
same,z-score,[18],-0.893 (inactive)
same,z-score,[19],0.418 (inactive)
same,z-score,[20],-0.781
